Values joined by “and” are separate entries in the source; they are usually repeats but may differ in a detail not shown here. Equal values may be shown once. Results filed as inconclusive are left out. Active and inactive are the calls of the source. Unless noted, calls come from the whole dose curve; as a rule, active = well fitted curve in the direction sought with a large enough effect; inconclusive = small, poorly fitted or top-dose-only effect, or another doubt; inactive = no such curve, though single readings can be large; an effect the other way counts as inactive or inconclusive.
Legend:
[1] = qHTS assay for small molecule antagonists of retinoid X receptor alpha signaling (AID 588546; active = well fitted inhibition curve with a large enough effect in the signal ratio, with a control signal flat, not every such curve was filed as active; the % refers to the signal ratio;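 note: cells stimulated with 9-cis-retinoic acid as agonist; % is set by controls: 0 for no effect and ±100 for the full control effect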); conditions: HEK293T RXRa-UAS-bla, beta-lactamase ratio, antagonist mode; measured here: W530 green channel, cytotoxicity proxy
In short: (§1)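 Beta-lactamase reporter inhibition, read as CCF4 fluorescence ratio (ex 405, em 460/530 nm) after 2 h at RT. HEK293T UAS-bla cells, 2500/well, were stimulated with 9-cis-RA at 500 or 100 nM final alongside test compound for 18 h at 37 C.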

[2] = target: Retinoic acid receptor RXR-alpha (Homo sapiens) (UniProt P19793); assay: as above; conditions: HEK293T RXRa-UAS-bla, beta-lactamase ratio, antagonist mode
In short: as §1

[3] = target: Thyroid hormone receptor beta (Homo sapiens) (UniProt P10828); assay: qHTS assay for small molecule antagonists of thyroid hormone receptor beta signaling (AID 588547; active = well fitted inhibition curve with a large enough effect in the signal ratio, with a control signal flat, not every such curve was filed as active; the % refers to the signal ratio;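 note: cells stimulated with 0.4 nM T3 agonist during compound exposure; % is set by controls: 0 for no effect and ±100 for the full control effect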); conditions: TR-UAS-bla HEK293, beta-lactamase ratio, antagonist mode, 18 h
In short: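 TR-UAS-bla GripTite HEK293 cells in 2% charcoal/dextran FBS medium were preincubated 4 h at 37 C, given compound (0.59 nM to 92 uM) plus 0.4 nM T3 (final) for 18 h, then CCF4 for 2 h at RT; Hill fit gave IC50.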

[4] = target: Luciferin 4-monooxygenase (Photinus pyralis) (UniProt P08659); assay: Biochemical firefly luciferase enzyme assay for NPC (AID 624030);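 note: purified P. pyralis luciferase at 10 nM with luciferin and ATP substrate; 0% = DMSO and -100% = full luciferase inhibition by PTC124 control; nearly all actives have a fitted effect of over 70% in size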
In short: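 Counter-screen for direct inhibition of the luciferase enzyme by approved-drug library compounds, run at 10 nM enzyme in 50 mM Tris acetate (final). Luminescence was read within 5 min of enzyme-buffer addition and normalized to PTC124 versus DMSO (0%).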

[5] = qHTS assay for small molecule agonists of the antioxidant response element (ARE) signaling pathway (AID 651741; active = well fitted activation curve with a large enough effect in the signal ratio; the % refers to the signal ratio; note: % of control where 0% means no effect)
In short: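 Reporter: beta-lactamase under ARE, stably in HepG2. Exposure: 16 h, 37 C, compounds delivered in DMSO by pin tool after 5 h cell preincubation. Readout: FRET substrate fluorescence after 2 h at RT.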

[6] = qHTS assay for small molecule activators of the p53 signaling pathway (AID 651743; active = well fitted activation curve with a large enough effect in the signal ratio, not every such curve was filed as active; the % refers to the signal ratio; note: % of control where 0% means no effect); conditions: HCT-116 p53RE-bla, beta-lactamase FRET ratio, 16 h; activation: stronger effect = higher value
In short: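 Agonist-mode quantitative HTS in HCT-116 cells carrying a p53-response-element beta-lactamase reporter; 16 h compound treatment at 37 C, then FRET substrate loading for 2 h at room temperature and fluorescence read.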

[7] = qHTS assay for small molecule disruptors of the mitochondrial membrane potential - 1 hr assay (AID 651754; calls by dose curve; note: % is set by controls: 0 for no effect and ±100 for the full control effect; nearly all actives have a fitted effect of over 35% in size)
In short: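 Loss of mitochondrial potential shifts the cationic dye from red mitochondrial aggregates to green cytoplasmic monomers. Cells (HepG2) are treated with compound for 1 hr before a 30 min dye incubation at 37C.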

[8] = qHTS assay for small molecule disruptors of the mitochondrial membrane potential - 5 hr assay (AID 651755; calls by dose curve; note: % is set by controls: 0 for no effect and ±100 for the full control effect; nearly all actives have a fitted effect of over 40% in size)
In short: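 Seed HepG2 overnight, add compound, incubate 5 hr at 37C and 5% CO2, stain 30 min with Mito-MPS, then measure monomer (490/535 nm) and aggregate (540/590 nm) fluorescence.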

[9] = target: Tumor necrosis factor (Homo sapiens) (UniProt P01375); assay: qHTS assay to identify small molecules that stimulate Tumor Necrosis Factor-alpha (TNF-alpha) secretion (AID 651757; active = well fitted curve in the direction sought with a large enough effect in the signal ratio; the % refers to the signal ratio; note: 0% is about no effect)
In short: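 Human monocytic THP-1 cells are plated, treated with compound and held at 37 C for 17 hrs. Labeled anti-TNF-alpha antibody mixture is then added; after 3 hr at room temperature, TR-FRET signal reports secreted TNF-alpha.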

[10] = target: Peroxisome proliferator-activated receptor alpha (Homo sapiens) (UniProt Q07869); assay: qHTS assay for small molecule agonists of the peroxisome proliferator-activated receptor alpha (PPARalpha) signaling pathway (AID 651778); conditions: PathHunter PPARalpha complementation, chemiluminescence, 6 h; stronger effect = higher value; note: % of control where 0% means no effect
In short: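 Cells plated at 2,000/well and held overnight at 37 C, 5% CO2, then compound added by pin tool for 6 hr; after PathHunter detection reagent and 60 min at room temperature, chemiluminescence from enzyme complementation was read.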

[11] = target: Nuclear receptor ROR-gamma (Homo sapiens) (UniProt P51449); assay: qHTS assay for small molecule antagonists of the retinoid-related orphan receptor gamma (ROR-gamma) signaling pathway (AID 651802);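 note: CHO cells with doxycycline-induced ROR-gamma expression; % is set by controls: 0 for no effect and ±100 for the full control effect; nearly all actives have a fitted effect of over 60% in size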
In short: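 Steps: cells dispensed; compound or DMSO transferred by pin tool; doxycycline added to induce the ROR response element-driven luciferase; plates held 16hr at 37C; ONE-Glo added and luminescence measured.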

[12] = qHTS assay for small molecule agonists of the antioxidant response element (ARE) signaling pathway measured by Nrf2-dependant transcriptional activity (AID 720636; active = well fitted curve in the direction sought with a large enough effect in the repeat runs; an effect the other way counts as inactive or inconclusive;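 note: HepG2 cells with an ARE-driven luciferase reporter; % of control where 0% means no effect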)
In short: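 HepG2 ARE-luc reporter line, 1% dialyzed FBS; 6 hr attachment at 37 C, compound pinned in, 16 hr at 37 C/5% CO2; ONE-Glo, 30 min RT, luminescence read.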

[13] = qHTS assay for small molecule antagonists of the retinoid-related orphan receptor gamma (ROR-gamma) signaling pathway - cell viability counter screen (AID 720652; active = well fitted curve in the direction sought with a large enough effect in the repeat runs; an effect the other way counts as inactive or inconclusive;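 note: CHO reporter cells with doxycycline-induced ROR-gamma expression; compound exposure lasted 16 hr before ATP read; % is set by controls: 0 for no effect and ±100 for the full control effect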)
In short: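 Steps: seed CHO cells bearing TET-inducible ROR and ROR response element-luciferase; rest 5 hr at 37 C; add compound, then doxycycline; incubate 16 hr; add CellTiter-Glo and read luminescence as ATP-based viability.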

[14] = qHTS assay for small molecule agonists of the antioxidant response element (ARE) signaling pathway measured by Nrf2-dependant transcriptional activity - cell viability counter screen (AID 720653; active = well fitted curve in the direction sought with a large enough effect in the repeat runs; an effect the other way counts as inactive or inconclusive; note: % is set by controls: 0 for no effect and ±100 for the full control effect); conditions: ARE-bla HepG2 viability, CellTiter-Glo ATP luminescence, 16 h; max response: stronger effect = lower value
In short: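 ARE-bla HepG2 cells (2,000/well) rested 5 hrs at 37C/5% CO2, then exposed to compounds in DMSO for 16 hrs. Viability was read in the same wells as intracellular ATP by luminescence, 30 min at room temperature after reagent addition.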

[15] = qHTS Assay for Identifying Gametocytocidal Compounds (AID 743244);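 note: % is set by controls: 0 for no effect and ±100 for the full control effect; actives lower the fluorescent signal which means gametocytes are killed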; conditions: P. falciparum 3D7 stage III-V gametocytes, alamarBlue, 72 h; max response: stronger effect = lower value
In short: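 P. falciparum 3D7 stage III–V gametocytes (20,000 cells/well) were exposed to compounds for 72 h at 37 °C, 5% CO2. AlamarBlue was then added for 24 h; decreased resorufin fluorescence (Ex 525/Em 598 nm) indicated loss of viability.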

[16] = qHTS assay for cell viability of HEK293 cells (AID 743288); conditions: ATP luminescence (CellTiter-Glo), 18 h; max response: stronger effect = lower value; note: % is set by controls: 0 for no effect and ±100 for the full control effect; nearly all actives have a fitted effect of over 50% in size
In short: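 After 18 h compound exposure at 37 C, parental HEK293 cells (2,000/well) are lysed with CellTiter-Glo and luminescence is read following 30 min at room temperature.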

[17] = qHTS assay for cell viability of the p53RE-bla HCT-116 cell line (AID 743292); note: % is set by controls: 0 for no effect and ±100 for the full control effect; nearly all actives have a fitted effect of over 55% in size
In short: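 Luminescent ATP quantitation (CellTiter-Glo) served as the viability read-out; reagent was added after 16 h compound exposure at 37 C and read after 30 min at room temperature. Cells: p53RE-bla HCT-116, 4,000 per well.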

[18] = P-glycoprotein substrates identified in KB-8-5-11 adenocarcinoma cell line, qHTS therapeutic library screen (AID 1346987); note: % is set by controls: 0 for no effect and ±100 for the full control effect; nearly all actives have a fitted effect of over 65% in size
In short: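 Luminescence from CellTiter-Glo, read 5 min after addition, quantified survival of KB-8-5-11 (P-gp-overexpressing) cells exposed to compounds for 72 h. AC50 was derived from concentration-response curves.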

KB-3-1 = assay: Cytotoxic Profiling of Annotated Libraries Using Quantitative High-Throughput Screening (AID 1296008); conditions: Five cell lines viability, CellTiter-Glo ATP luminescence, 48-72 h; max response: stronger effect = lower value; note: % is set by controls: 0 for no effect and ±100 for the full control effect; nearly all actives have a fitted effect of over 60% in size
In short: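 Compounds were pin-transferred onto cells and incubated 48 or 72 hr at 37 degree Celsius, 95% humidity. CellTiter-Glo was added, plates sat 10 min at room temperature, then ATP-coupled luminescence was imaged as the viability read-out.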

[19] = Drug repurposing screens with cells derived from glioblastoma tumor samples (AID 1345199); conditions: GBM patient neurospheres viability, ATP luminescence, 48 h; Potency: tumour line A; series mostly up to 45.9 µM; note: % is set by controls: 0 for no effect and ±100 for the full control effect; nearly all actives have a fitted effect of over 40% in size
In short: (§2)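 Primary testing used CD133+ neurospheres from four GBM patients, seven concentrations, 48 h exposure and ATP-based viability; confirmation added three slower-growing patient lines.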

astro = assay: as above; conditions: viability, ATP luminescence, 48 h; series mostly up to 45.9 µM
In short: as §2

[20] = target: Nuclear receptor subfamily 1 group I member 2 (Rattus norvegicus) (UniProt Q9R1A7); assay: qHTS assay for small molecule activators of the rat pregnane X receptor (rPXR) signaling pathway (AID 651751; call rule not given here; note: 0% is about no effect); conditions: rPXR reporter cells, luciferase (One-Glo), 24 h
[21] = qHTS assay for small molecule activators of the human pregnane X receptor (PXR) signaling pathway (AID 720659; call rule not given here; note: 0% is about no effect)

Sequence of Luciferin 4-monooxygenase (Photinus pyralis) (P08659 whole entry, looked up): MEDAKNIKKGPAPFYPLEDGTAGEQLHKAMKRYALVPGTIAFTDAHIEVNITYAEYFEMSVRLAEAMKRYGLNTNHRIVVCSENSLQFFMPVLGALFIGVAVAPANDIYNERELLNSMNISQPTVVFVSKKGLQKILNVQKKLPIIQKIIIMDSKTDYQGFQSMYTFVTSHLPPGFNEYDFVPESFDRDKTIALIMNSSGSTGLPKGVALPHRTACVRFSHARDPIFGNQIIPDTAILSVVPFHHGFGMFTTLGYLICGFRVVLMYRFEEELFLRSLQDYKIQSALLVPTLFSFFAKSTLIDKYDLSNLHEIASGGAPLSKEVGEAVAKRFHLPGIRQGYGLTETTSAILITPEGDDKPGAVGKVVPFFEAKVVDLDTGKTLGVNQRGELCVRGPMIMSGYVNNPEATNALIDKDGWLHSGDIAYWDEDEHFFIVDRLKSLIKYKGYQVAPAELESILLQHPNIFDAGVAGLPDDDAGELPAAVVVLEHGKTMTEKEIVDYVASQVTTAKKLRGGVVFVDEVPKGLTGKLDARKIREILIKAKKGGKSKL
Sequence of Tumor necrosis factor (Homo sapiens) (P01375 whole entry, looked up): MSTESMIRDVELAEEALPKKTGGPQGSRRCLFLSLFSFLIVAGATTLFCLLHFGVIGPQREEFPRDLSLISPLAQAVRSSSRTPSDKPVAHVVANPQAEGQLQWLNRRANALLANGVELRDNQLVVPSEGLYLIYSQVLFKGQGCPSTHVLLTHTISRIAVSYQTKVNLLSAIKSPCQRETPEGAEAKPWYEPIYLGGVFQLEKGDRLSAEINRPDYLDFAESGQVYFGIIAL
Sequence of Thyroid hormone receptor beta (Homo sapiens) (P10828 whole entry, looked up): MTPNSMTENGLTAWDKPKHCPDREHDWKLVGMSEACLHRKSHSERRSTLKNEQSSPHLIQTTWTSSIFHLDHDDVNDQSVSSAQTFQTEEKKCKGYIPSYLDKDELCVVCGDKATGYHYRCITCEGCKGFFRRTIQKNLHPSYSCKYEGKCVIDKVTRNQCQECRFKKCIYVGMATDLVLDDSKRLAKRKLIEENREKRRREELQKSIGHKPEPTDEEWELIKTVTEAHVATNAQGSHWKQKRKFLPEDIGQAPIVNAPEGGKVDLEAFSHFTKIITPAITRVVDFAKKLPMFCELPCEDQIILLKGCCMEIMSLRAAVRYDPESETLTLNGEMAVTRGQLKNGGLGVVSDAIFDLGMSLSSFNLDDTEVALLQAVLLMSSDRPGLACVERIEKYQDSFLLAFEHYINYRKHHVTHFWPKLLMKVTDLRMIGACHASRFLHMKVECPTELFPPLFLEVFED
Sequence of Retinoic acid receptor RXR-alpha (Homo sapiens) (P19793 whole entry, looked up): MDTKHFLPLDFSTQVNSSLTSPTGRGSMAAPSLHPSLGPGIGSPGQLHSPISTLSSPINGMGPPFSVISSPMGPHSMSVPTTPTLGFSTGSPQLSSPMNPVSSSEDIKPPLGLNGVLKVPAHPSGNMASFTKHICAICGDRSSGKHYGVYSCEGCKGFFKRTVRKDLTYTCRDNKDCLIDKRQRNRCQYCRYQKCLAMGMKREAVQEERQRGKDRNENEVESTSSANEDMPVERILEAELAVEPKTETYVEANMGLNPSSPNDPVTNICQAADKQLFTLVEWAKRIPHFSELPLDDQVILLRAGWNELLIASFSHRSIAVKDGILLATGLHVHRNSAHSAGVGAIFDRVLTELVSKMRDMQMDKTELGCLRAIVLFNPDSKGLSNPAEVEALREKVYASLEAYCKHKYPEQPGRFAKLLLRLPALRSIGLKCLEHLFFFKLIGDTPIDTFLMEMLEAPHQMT
Sequence of Peroxisome proliferator-activated receptor alpha (Homo sapiens) (Q07869 whole entry, looked up): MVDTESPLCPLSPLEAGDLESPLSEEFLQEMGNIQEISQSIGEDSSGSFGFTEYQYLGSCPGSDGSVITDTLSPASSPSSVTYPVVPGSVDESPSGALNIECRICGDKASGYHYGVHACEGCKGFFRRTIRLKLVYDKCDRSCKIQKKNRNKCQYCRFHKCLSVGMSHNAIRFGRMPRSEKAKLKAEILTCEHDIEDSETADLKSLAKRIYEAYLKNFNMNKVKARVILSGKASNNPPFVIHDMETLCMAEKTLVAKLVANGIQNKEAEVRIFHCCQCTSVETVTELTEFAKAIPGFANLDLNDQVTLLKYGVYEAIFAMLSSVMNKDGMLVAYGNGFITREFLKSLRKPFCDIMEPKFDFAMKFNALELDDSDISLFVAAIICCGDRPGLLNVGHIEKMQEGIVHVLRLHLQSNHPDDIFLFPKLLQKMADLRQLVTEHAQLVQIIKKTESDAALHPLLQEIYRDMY
Sequence of Nuclear receptor subfamily 1 group I member 2 (Rattus norvegicus) (Q9R1A7 whole entry, looked up): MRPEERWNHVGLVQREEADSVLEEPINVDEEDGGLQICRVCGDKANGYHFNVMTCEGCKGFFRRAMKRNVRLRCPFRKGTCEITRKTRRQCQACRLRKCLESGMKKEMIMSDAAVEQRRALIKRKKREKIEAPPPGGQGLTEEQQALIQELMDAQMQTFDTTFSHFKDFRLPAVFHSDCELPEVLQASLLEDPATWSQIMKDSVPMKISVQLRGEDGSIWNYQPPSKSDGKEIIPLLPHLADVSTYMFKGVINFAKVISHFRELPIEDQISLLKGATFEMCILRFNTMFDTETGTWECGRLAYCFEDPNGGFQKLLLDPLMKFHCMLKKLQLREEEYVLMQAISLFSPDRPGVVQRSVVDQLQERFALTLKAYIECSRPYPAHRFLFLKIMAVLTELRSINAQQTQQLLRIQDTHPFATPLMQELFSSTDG
Sequence of Nuclear receptor ROR-gamma (Homo sapiens) (P51449 whole entry, looked up): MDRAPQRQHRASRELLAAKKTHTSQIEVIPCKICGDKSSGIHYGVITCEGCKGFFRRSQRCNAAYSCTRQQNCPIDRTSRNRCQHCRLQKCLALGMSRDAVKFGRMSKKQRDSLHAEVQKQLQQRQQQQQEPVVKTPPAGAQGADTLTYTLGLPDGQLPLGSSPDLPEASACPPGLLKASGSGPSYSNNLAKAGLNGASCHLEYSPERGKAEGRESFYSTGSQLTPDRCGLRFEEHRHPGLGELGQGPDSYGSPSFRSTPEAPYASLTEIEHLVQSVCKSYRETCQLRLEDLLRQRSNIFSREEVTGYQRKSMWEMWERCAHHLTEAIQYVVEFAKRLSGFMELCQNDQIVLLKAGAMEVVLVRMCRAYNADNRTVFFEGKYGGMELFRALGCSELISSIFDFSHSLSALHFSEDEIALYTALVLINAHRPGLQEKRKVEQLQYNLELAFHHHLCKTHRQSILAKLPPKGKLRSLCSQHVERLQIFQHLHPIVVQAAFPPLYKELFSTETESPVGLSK

O=Cc1ccccc1
-3.83%: max response [1]
inactive: max response [2] 10.9% | activity change % (negative = inhibition) [3] 12% | Potency [4] | Potency [5] | activation [6] -1.08% | Potency [7] | Potency [8] | outcome [9] | max response [10] -3.46% | Potency [11] | Potency [12] | outcome [13] | max response [14] -5.51% | max response [15] -4.29% | max response [16] -12% | outcome [17] | Potency [18] | max response (KB-3-1) -11.1% and 0.83% | Potency [19] | Potency (astro) | max response [20] 2.23% | outcome [21]
